Screen size: about 16,000 compounds; about 2,600 (16%) were called active. Not shown: some 20% with an inconclusive outcome. The list is a sample of the results. Values without a mark were called inactive. The call rests on the fitted dose curve; in most records, active means well fitted curve in the direction sought with a large enough effect; inconclusive means small, poorly fitted or top-dose-only effect, or effect the other way; inactive means no such curve, though single readings can be large or run the other way.
On the % scale 0 is the no-effect control and ±100 the full control effect.

In the assay the target is Cytochrome P450 2D6 (Homo sapiens) (UniProt P10635). As to the kind of experiment: Cytochrome panel assay with activity outcomes. The note with it: recombinant CYP, pro-luciferin dealkylation, luminescence, p450-cyp2d6; series mostly up to 57.1 µM; activity, negative = inhibition: at the top concentration.
Cytochrome P450 2D6 (Homo sapiens), sequence (P10635 whole entry, looked up): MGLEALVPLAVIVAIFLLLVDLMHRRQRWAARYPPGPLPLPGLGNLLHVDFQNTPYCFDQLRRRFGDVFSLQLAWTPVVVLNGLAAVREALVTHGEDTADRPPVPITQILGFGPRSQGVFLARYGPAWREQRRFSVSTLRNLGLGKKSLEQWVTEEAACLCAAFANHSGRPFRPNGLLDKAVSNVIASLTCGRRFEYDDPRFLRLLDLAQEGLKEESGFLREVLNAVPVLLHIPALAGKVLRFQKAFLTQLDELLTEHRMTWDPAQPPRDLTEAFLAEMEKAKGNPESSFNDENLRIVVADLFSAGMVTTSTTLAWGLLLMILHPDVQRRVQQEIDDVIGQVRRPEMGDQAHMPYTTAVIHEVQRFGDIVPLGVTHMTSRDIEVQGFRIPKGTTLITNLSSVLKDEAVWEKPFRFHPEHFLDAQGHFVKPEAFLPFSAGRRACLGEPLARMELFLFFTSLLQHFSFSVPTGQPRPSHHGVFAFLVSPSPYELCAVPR
Take `CC(C)CO/N=C1/C[C@@H](O)[C@@H](O)[C@@H]2[C@@H]3C(=O)N([C@@H](C)c4ccccc4)C(=O)[C@H]3CC[C@@H]12`: the activity, negative = inhibition is 17.4% [at 11.4 µM]. With `COCC(=O)N1CCC[C@@]2(CCN(C(c3ccccc3)c3ccccc3)C2)C1`, the half-maximal activity concentration (AC50) (usually the concentration giving half of the maximal activity seen) was 6.31 µM (active). On to `CO[C@@H](NC(N)=O)C(=O)O`, for which the activity, negative = inhibition was 2.43% [at 11.4 µM].

As for `CCC(C)C(NS(=O)(=O)c1ccc(C)cc1)C(=O)Oc1ccc2c3c(c(=O)oc2c1)CCC3` (centres undefined), the “activity, negative = inhibition” value is -13.9%. Still for that read-out and setting: under `COc1cc(C2C(C(=O)OCCC#N)=C(C)NC3=C2S(=O)(=O)c2ccccc23)cc(OC)c1OC` (centres undefined) stands -6.84%. Same read-out and setting: for `CC(C)CC(=O)O/N=C1\C(=O)N(c2ccccc2)c2ccccc21` the value was 0.275%; for `COc1ccc(-n2c(-c3cnccn3)n[nH]c2=S)cc1`, -9.31%; for `Cc1cc(C)cc(NC(=O)CCc2nc3ccccc3[nH]2)c1`, -11.3%. For `NC(=O)OC[C@H](O)COc1ccc(Cl)cc1`, the activity, negative = inhibition is 0.0944% [at 25.6 µM]. Same read-out and setting: for `CCOc1nc(N=C(N)N)nc2c(C)cccc12` the value was -5.31%. On the same count and under the same terms, for `CC(C)c1ccc2nc3sc(C(=O)N4CCc5ccccc5C4)c(N)c3cc2c1` the value was -13.4%; for `Brc1ccc2cccnc2c1`, 22%. On the same count and under the same terms, for `C/C(=N\n1nnnc1Nc1ccccc1)c1ccc(N)cc1` the value was 2.96%; for `COc1ccc(O[C@H]2C=C[C@@H](c3ccccc3)O[C@@H]2CO/N=C(\C)CCN2CCc3nc(-c4ccccc4)c(-c4ccccc4)cc3C2)cc1`, -14.1% [at 11.4 µM]; for `CCOC(=O)COc1ccc(/C=C/[N+](=O)[O-])c(OCC(=O)OCC)c1`, -6.43%.

For `CCOC(=O)c1c(NC(=S)Nc2ccccc2)sc2c1CCN(CCc1ccccc1)C2`, the concentration at half-maximal activity (AC50) was 0.0708 µM (active). `O=C(O)CCc1ccc(-c2ccc(Cl)cc2)n1CCC(=O)O`: the “activity, negative = inhibition” value was 14.3%. Take `O=C(CSc1nnc(Cn2nnc3ccccc32)o1)Nc1cccc(Cl)c1`: the AC50 was 12.6 µM (active).

In the case of `C=CCOc1ccc2cccc(/C=N/NC(=O)c3cc4cc([N+](=O)[O-])ccc4s3)c2c1`, the “activity, negative = inhibition” value was -6.69%. The same measure, in the same setting: for `CC(=O)Nc1sc2c(c1C(N)=O)CCCC2` the value was -10.9%. On to `Nc1ncnc2c1ncn2CCCCC(=O)O`, for which the activity, negative = inhibition is -3.98% [at 11.4 µM].

On to `COC(=O)c1cc(=O)[nH]c(=O)[nH]1`, for which the activity, negative = inhibition is -4.62% [at 11.4 µM]. Same read-out and setting: under `C=CCn1cc(/C=N\NC(=O)c2cc3c(ccc4ccccc43)o2)c2ccccc21` stands -19.7%. As for `COc1ccc(-n2c(C)nn(C)c2=O)cc1`, the “activity, negative = inhibition” value is -17.9%. Regarding `COc1cccc2c1[C@@H]1CN(CCCCn3c(=O)[nH]c4c(sc5ncc(-c6ccccc6)nc54)c3=O)C[C@H]1CO2`, the concentration at half-maximal activity (AC50) was 31.6 µM (active). On to `CN(C)C[C@H]1CCC[C@@H](CN(C)C)C1=O`, for which the “activity, negative = inhibition” value is -1.21% [at 11.4 µM]. Still for that read-out and setting: under `CCN(CC)Cc1nc2c(c(=O)[nH]1)C1(CCCC1)Cc1ccccc1-2` stands -51.6%; under `COc1cccc([C@H]2Oc3ccc(OC)cc3/C(=N\O[C@@H](C)c3cn([C@H](CO)Cc4ccccc4)nn3)[C@@H]2O)c1`, -6.89% [at 11.4 µM]; under `Cc1ccc(/C=C2\OC(=O)c3ccccc32)cc1`, -8.38%. Take `CC1(C)[C@@H]2CC[C@]1(CC(=O)O)[C@H](Cl)C2`: the “activity, negative = inhibition” value is 6.22% [at 11.4 µM]. The same measure, in the same setting: under `O=C(Cn1ccnc1[N+](=O)[O-])NCCO` stands 2.93% [at 25.6 µM]. Still for that read-out and setting: for `CC(=O)OC[C@@H]1O[C@H](C/C=N\O[C@@H](C)c2cn([C@H]3COC[C@H]3O)nn2)C=C[C@@H]1OC(C)=O` the value was 10.3% [at 11.4 µM]; for `Nc1nc(C(=O)O)c(N=Nc2ccccc2)c(=O)[nH]1`, -12.3% [at 11.4 µM].

As to `C=CCn1c(NCc2ccccc2)nc2ccccc21`, the AC50 was 0.398 µM (active). As to `COCCn1c(=O)c(-c2cc(F)cc(F)c2)nc2cnc(OC)nc21`, the “activity, negative = inhibition” value was 2.08%. Turning to `c1ccc(-c2nnc(SCCC3OCCCO3)o2)cc1`, the “activity, negative = inhibition” value was 0.844%. The same measure, in the same setting: under `COC(=O)[C@@]1(Cc2ccc(F)cc2)[C@H]2c3cc(C(=O)N4CCCC4)n(CCCNc4ncc(C(F)(F)F)cc4Cl)c3C[C@H]2CN1C(=O)c1ccccc1` stands 3.6%. Turning to `C/C(=N\OC(=O)c1ccc(F)cc1)c1nccs1`, the AC50 is 12.6 µM (active).

As for `Cc1c(C)c2c(C)[nH]nc2oc1=O`, the “activity, negative = inhibition” value was -6.17%. Regarding `COc1ccc(N(C(=O)Cn2nnc3ccccc32)C2(C(=O)NC3CCCC3)CCCCC2)cc1`, the AC50 was 11.2 µM (active).

Consider `N#Cc1cccc(-c2nc(Nc3ccccc3)c3ccccc3n2)c1`, for which the “activity, negative = inhibition” value was 9.28%. Regarding `Cc1ccccc1NC(=O)C1CC(=O)N(c2ccc3c4c(cccc24)CC3)C1` (centres undefined), the “activity, negative = inhibition” value was -28%. Still for that read-out and setting: under `COc1ccc(S(=O)(=O)N2CCC(C(=O)NCC3CCCO3)CC2)cc1C` (centres undefined) stands -4.05%; under `CC(C)(C)c1nnc(NC(=O)NS(=O)(=O)c2ccccc2)s1`, -2.56%; under `O=S(=O)(c1ccccc1)N1CN2CN(C1)CN(S(=O)(=O)c1ccccc1)C2`, 2.33% [at 11.4 µM]. On to `COc1ccc(-c2cc(C(F)(F)F)nc(N3CCCCC3)n2)cc1OC`, for which the “activity, negative = inhibition” value is -22.7%. Consider `COc1ccccc1CNS(=O)(=O)c1ccc2[nH]cc(C(=O)O)c(=O)c2c1`, for which the “activity, negative = inhibition” value is 11.4%. The same measure, in the same setting: for `Cc1cc(NCCO)c2ccccc2n1` the value was -41%. The same measure, in the same setting: under `CCCN(C(=S)Nc1ccccc1)C1CCS(=O)(=O)C1` (centres undefined) stands -4.85%. In the case of `O=C(CSc1ccc(Cl)cc1)Nc1cccc(-c2nc3ncccc3o2)c1`, the AC50 was 8.91 µM (active).

For `COc1ncc2nc(-c3cn(C)c4ccccc34)c(=O)n(C)c2n1`, the “activity, negative = inhibition” value is 3.38%. On the same count and under the same terms, under `O=c1cnc2cnc(N3CCOCC3)nc2n1CCc1ccccc1` stands -11%; under `COC(=O)C1=C(CSc2nncn2C)NC(=O)NC1c1ccc(F)cc1` (centres undefined), 6.47%; under `O=S(=O)(CC(O)COc1ccccc1Cl)c1ccccc1` (centres undefined), -16.4%. For the compound `NCCCCCCNS(=O)(=O)c1cccc2c(Cl)cccc12`, the AC50 was 12.6 µM (active). `Cc1[nH]nc(Nc2ccccc2)c1[N+](=O)[O-]`: the half-maximal activity concentration (AC50) is 10 µM (active).

With `COc1ccc(NC(=O)N2CCC3(CC2)CCN(C(=O)c2cccn2C)CC3)cc1`, the “activity, negative = inhibition” value is -19.6%. Same read-out and setting: under `COc1ccc(-c2cn3c(C)c(C(=O)NCCN4CCOCC4)sc3n2)cc1` stands 8.62%; under `COc1ccc(/C=N/NC(=O)c2sccc2OCc2ccc(F)cc2)cc1OC`, 0.295%. Same read-out and setting: under `Cc1ccc(C2C(=O)N(C3CCCC3)CC(=O)N2CC2COc3ccccc3O2)cc1` (centres undefined) stands -17.2%. In the case of `CC(=O)Nc1cc(S(=O)(=O)Nc2ccccc2)c(C)cc1C`, the “activity, negative = inhibition” value was -11.4%. On the same count and under the same terms, for `O=C(Nc1ccc2oc(-c3ccccc3F)nc2c1)c1ccc2c(c1)OCCO2` the value was -24.9%. Consider `CC/C=C\CC[C@H](O)C1=CCCCC1=O`, for which the activity, negative = inhibition is 0.601% [at 11.4 µM]. On the same count and under the same terms, under `O=C(O)c1ccccc1/C=N\N=C1c2ccccc2-c2ccccc21` stands 16.6% [at 11.4 µM]; under `CCC(Sc1nc2n[nH]c(C)c2c(=N)n1-c1cccc(Cl)c1)C(=O)NCCOC` (centres undefined), -29.6%; under `O=C(O)c1nc(-c2ccccc2)[nH]c1C(=O)O`, -20.9% [at 11.4 µM]. As for `Oc1cc2c(c(Cl)c1O)CCNC[C@H]2c1ccccc1`, the AC50 was 10 µM (active). As for `Cc1cccc(-n2c(=O)c3c(n4cnnc24)-c2ccccc2CC32CCCCC2)c1`, the “activity, negative = inhibition” value is -15.5%.

For `COCCn1c(=O)c(-c2ccccc2)nc2cnc(Oc3cccc(Cl)c3)nc21`, the “activity, negative = inhibition” value is -2.41%. Turning to `CCOC(=O)c1c(C)c(C(=O)N2CCCCCC2)c(C)n1C`, the AC50 is 11.2 µM (active).

`C=CC1=C(C)C2=Cc3c(C=C)c(C)c4[n]3[Sn+2][n]3c(c(C)c(CCC(=O)O)c3=CC3=NC(=C4)C(C)=C3CCC(=O)O)=CC1=N2`: the half-maximal activity concentration (AC50) was 1.26 µM (active). `CN(Cc1ccco1)c1ccnc(-c2cccnc2)n1`: the half-maximal activity concentration (AC50) was 7.94 µM (active). Take `CCCc1cc2c(n1CCc1ccc(Cl)cc1)C(C)C1CN(C(=O)c3ccccc3)C(C)(C(=O)OC)C21` (centres undefined): the AC50 was 5.01 µM (active). Regarding `Cc1cc(NC(=O)NC(=O)c2ccc(F)cc2F)n[nH]1`, the AC50 entry is “inactive”. Regarding `O=C(N[C@@]1(C(=O)O)C[C@@H]1c1ccccc1)c1ccccc1`, the activity, negative = inhibition was 11.3% [at 11.4 µM]. On the same count and under the same terms, for `Cc1ccc(S(=O)(=O)/N=C2/NC(=O)/C(=C/c3cccnc3)S2)cc1` the value was -9.7%; for `CCCOc1ccc(C(=O)NNC(=S)NC(=O)c2cc(-c3ccccc3)nc3ccccc23)cc1`, 3.87%.

Regarding `CCCn1cnc2c(SCC(=O)O)nc(N)nc21`, the activity, negative = inhibition is 7.62% [at 11.4 µM]. The same measure, in the same setting: under `COc1ccc(/C=N/OCc2nc3c4c(ncn3n2)Oc2ccc3ccccc3c2C4c2ccccc2)cc1` (centres undefined) stands -1.08%; under `O=C1[C@H]2[C@H]3[C@H](O)[C@H](O)C/C(=N/OCc4ccccc4)[C@H]3CC[C@@H]2C(=O)N1C[C@@H]1CCCO1`, 4.75% [at 11.4 µM].

For `CC(C)=NOCc1ccc(-c2cc(-c3ccccc3)no2)cc1`, the activity, negative = inhibition is 1.27% [at 11.4 µM]. Same read-out and setting: under `O=C1C2=C(Nc3cc([N+](=O)[O-])ccc3N2)O[C@@H]1c1ccc([C@H]2OC3=C(Nc4ccc([N+](=O)[O-])cc4N3)C2=O)cc1` stands -7.54% [at 11.4 µM]. Still for that read-out and setting: for `C1CNCCOCCNCCN1` the value was -1.08%. With `Nc1nc(Br)c2ccccc2c1-c1ccc(F)cc1`, the “activity, negative = inhibition” value is -9.97%. Consider `c1ccc(-c2cccc(N3CC4(CCNCC4)C3)c2)cc1`, for which the AC50 is 20 µM (active). Regarding `CC(=O)N1CCc2cc(Br)cc(S(=O)(=O)N3CCN(C(=O)c4ccco4)CC3)c21`, the “activity, negative = inhibition” value is 11.4%. In the case of `Cc1cc(C)n(-c2nc3ccccc3c(=O)n2OCc2ccc(Cl)cc2)n1`, the “activity, negative = inhibition” value is -58.9%. The same measure, in the same setting: under `CC(C)C(=O)C(C)(C)CCc1ccccn1` stands 8.85% [at 11.4 µM]; under `COC(=O)NCC(c1cccnc1)N1CCN(c2ccccc2OC)CC1` (centres undefined), -15.4%. Still for that read-out and setting: for `Cc1ccc(C(=O)CNc2nc3c(c(=O)[nH]c(=O)n3C)n2Cc2ccccc2)cc1` the value was -26%; for `COC(=O)[C@H]1C[C@@H]1[C@H](NC(=O)c1cnccn1)c1ccccc1`, -5.05%. `Cc1nc(NC(=O)c2ccco2)sc1-c1csc(Nc2ccc(Cl)cc2Cl)n1`: the “activity, negative = inhibition” value was -25.3%. Same read-out and setting: for `O=C1C2[C@@H](c3ccccc3)N[C@@H](c3ccccc3)C1[C@H](c1ccccc1)N[C@H]2c1ccccc1` the value was -8.91% [at 11.4 µM]. In the case of `COC(=O)c1ccc(Oc2coc3cc(OCc4cnn(-c5ccccc5)c4)ccc3c2=O)cc1`, the “activity, negative = inhibition” value was 7.36%. Same read-out and setting: for `Oc1c(Cl)cc(C(c2cc(Cl)c(O)c(Cl)c2)C(c2cc(Cl)c(O)c(Cl)c2)c2cc(Cl)c(O)c(Cl)c2)cc1Cl` the value was -3.64% [at 11.4 µM]. On the same count and under the same terms, under `COc1ccc(-c2ccc(/C=C3\C(=O)N(c4ccccc4)N=C3c3ccccc3)o2)c([N+](=O)[O-])c1` stands -5.74%.

Turning to `CCOc1ccc(C(=O)Nc2ccccc2N2CCCC2)cc1`, the AC50 was 3.16 µM (active). Same read-out and setting: for `COc1ccccc1CN1CCC2(CCNCC2)CC1` the value was 0.0316 µM (active). As to `CC(=O)c1c(O)cc(=O)n(-c2ccccc2)c1-c1cccc2ccccc12`, the “activity, negative = inhibition” value was -2.04%.

The values above are taken from PubChem BioAssay AID1851 (National Center for Advancing Translational Sciences (NCATS), 2009).
